Measured values published in PubChem BioAssay AID686978 (National Center for Advancing Translational Sciences (NCATS), 2013).
About 64,000 (15%) of roughly 420,000 compounds were called active. Not shown: some 27% with an inconclusive outcome. Calls follow the shape of the dose curve; as a rule, active = well fitted inhibition curve with a large enough effect; inconclusive = small, poorly fitted or top-dose-only effect; inactive = flat fitted curve, though single readings scatter. The list is a sample of the results.
% is scaled to controls: 0 for no effect and ±100 for the full control effect; potency is read from the fitted curve at half-maximal effect.

Test: qHTS for Inhibitors of human tyrosyl-DNA phosphodiesterase 1 (TDP1): qHTS in cells in absence of CPT; also: nearly all actives have a fitted effect of over 55% in size
Details: DT40 Tdp1-/- hTDP1 cells, no CPT, ATP luminescence, 48 h; activity change, negative = growth inhibition: at 46.2 µM (top of the series)
Method in brief: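 Growth of hTDP1-complemented DT40 Tdp1-knockout cells is measured by ATP luminescence after at least 48 hr compound exposure at 37 °C, with DMSO substituting for the 20 nM CPT used in the parallel screen.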
With `Cc1c(C(=O)N(Cc2ccccc2)Cc2cccnc2)cnn1-c1ccc(F)cc1` the “activity change, negative = growth inhibition” value was -12.2% (inactive).
For `CCc1nnc(NC(=O)/C=C/c2ccc(C)o2)s1`, the “activity change, negative = growth inhibition” value was 5.94% (inactive).
With `Cn1c(=O)c(=O)n(C)c2cc(S(=O)(=O)CCC(=O)N3CCCCC3)ccc21` the “activity change, negative = growth inhibition” value was -4.15% (inactive).
For `CCc1ccc(S(=O)(=O)Nc2cc3c(cc2N2CCCCC2)n(C)c(=O)c(=O)n3C)cc1`, the “activity change, negative = growth inhibition” value was -11.4% (inactive).
In the case of `O=C(CCc1nnc2ccc(NCc3ccccc3Cl)nn12)NCC1CCN(C2CCCC2)C1` (stereo not given), the “activity change, negative = growth inhibition” value was -15.2% (inactive).
With `CC1(C)CC(=O)C2=C(C1)N=C1SCCC(=O)N1C2c1ccc(C(F)(F)F)cc1` (stereo not given) the “activity change, negative = growth inhibition” value was -20.3% (inactive).
In the case of `CN(C)S(=O)(=O)c1cccc(NC(=O)COC(=O)/C=C/c2cccs2)c1`, the “activity change, negative = growth inhibition” value was -17.5% (inactive).
In the case of `CCNC(=O)CCc1nc(-c2ccc(C)cc2)no1`, the “activity change, negative = growth inhibition” value was -26.5% (inactive).
For `C[C@H](NC(=O)C1CC(=O)N(c2ccc3c(c2)OCCO3)C1)C(=O)N1CCC(C(=O)O)CC1` (stereo not given in full), the “activity change, negative = growth inhibition” value was 17.9% (inactive).
With `Cc1cccc(N2CCN(C(=O)c3cc4c(=O)oc5ccccc5c4s3)CC2C)c1` (stereo not given) the “activity change, negative = growth inhibition” value was -36.4% (inactive).
For `CN1C(=O)c2ccc(NC(=O)C3CCCCC3)cc2C1=O`, the “activity change, negative = growth inhibition” value was 3.08% (inactive).
For `CCOC(=O)C1=C(C)NC(=S)NC1c1cccs1` (stereo not given), the “activity change, negative = growth inhibition” value was -3.91% (inactive).
For `Cc1ccccc1NC(=O)Cc1nc(COC(=O)c2ccc(C(F)(F)F)cc2)cs1`, the “activity change, negative = growth inhibition” value was -18.3% (inactive).
With `O=C(NCCCN1CCCCC1)c1ccc2c(c1)NC(=O)C(N1CCOCC1)S2` (stereo not given) the “activity change, negative = growth inhibition” value was -5.19% (inactive).
For `COc1ccccc1-n1c(CNC(=O)c2ccccc2)nnc1SCC(=O)Nc1nnc(C)s1`, the “activity change, negative = growth inhibition” value was -9.04% (inactive).
In the case of `CC(OC(=O)CNC(=O)c1ccc(Cl)c([N+](=O)[O-])c1)C(=O)NCc1ccco1` (stereo not given), the “activity change, negative = growth inhibition” value was 0.37% (inactive).
In the case of `Cc1ccc(-c2csc(-c3cc(C)on3)n2)cc1`, the “activity change, negative = growth inhibition” value was -23% (inactive).
In the case of `CCN(CC)C(=O)C1=C(C)N(Cc2ccccc2)C(=O)C(CC(=O)NC(c2ccccc2)c2ccccc2)C1` (stereo not given), the Potency was 18.4 µM (active).
In the case of `Oc1ccccc1CN1CCN(C(c2ccccc2)c2ccccc2)CC1`, the Potency was 16.4 µM (active).
In the case of `Cc1ccc(C(=O)N/N=C/c2cccc3ccccc23)cn1`, the “activity change, negative = growth inhibition” value was -2.46% (inactive).
In the case of `Cc1ccccc1NC(=O)NNC(=O)OC(C)(C)C`, the “activity change, negative = growth inhibition” value was -0.379% (inactive).
With `CC(C)(C)OC(=O)N1CCC(NC(=O)c2[nH]cnc2C(=O)N[C@@H](Cc2ccccc2)C(=O)OCc2ccccc2)CC1` the Potency was 13 µM (active).
For `CCCc1cc(=O)oc2c(C)c(OC(C)C(=O)NCC(O)c3ccccc3)ccc12` (stereo not given), the “activity change, negative = growth inhibition” value was -23.7% (inactive).
With `CCOC1=C2[C@H]([C@H]3C(=O)N(c4ccccc4)C(=O)[C@H]3C1)[C@@H](c1ccccc1)N(S(=O)(=O)c1ccc(C)cc1)[C@H]2c1ccccc1` the “activity change, negative = growth inhibition” value was -12.7% (inactive).
With `Cc1ccc2[nH]c(=O)c(CN(CC3COCCO3)C(=O)Nc3ccccc3C)cc2c1` (stereo not given) the “activity change, negative = growth inhibition” value was -28.1% (inactive).
With `COc1ccc(CNC(=O)C[C@H]2C[C@H](C(=O)N3CCOCC3)[C@@]3(CCC4CCCC4)c4[nH]c5ccc(Cl)cc5c4CCN3C2=O)cc1OC` the Potency was 18.4 µM (active).
With `CC(=O)c1cccc(NC(=O)[C@@H](NC(N)=O)C(C)C)c1` the “activity change, negative = growth inhibition” value was 17.4% (inactive).
In the case of `Cc1n[nH]c(=O)c2c1nnn2Cc1ccc(F)cc1`, the “activity change, negative = growth inhibition” value was 17.2% (inactive).
With `CCc1ccc(NC(=O)C(=O)N/N=C(\C)CC(=O)NCCOC)cc1` the “activity change, negative = growth inhibition” value was -7.62% (inactive).
With `CCOC(=O)COc1cc(OCC(=O)OCC)c2c(=O)cc(-c3ccccc3)oc2c1` the “activity change, negative = growth inhibition” value was -24.5% (inactive).
In the case of `Cc1ccnc(SCC(=O)Nc2cccc(S(=O)(=O)N3CCOCC3)c2)n1`, the “activity change, negative = growth inhibition” value was -27.1% (inactive).
With `O=C(CCS(=O)(=O)c1ccccc1)N(Cc1cccnc1)c1nc2c(F)cccc2s1` the Potency was 2.31 µM (active).
With `CCc1nnc(NS(=O)(=O)c2ccc(N=Cc3c(C)[nH]n(-c4ccc(C)cc4)c3=O)cc2)s1` the Potency was 11.2 µM (active).
In the case of `O=c1oc(-c2ccco2)nc2sc3c(c12)CCCCC3`, the “activity change, negative = growth inhibition” value was -13.5% (inactive).
In the case of `CNS(=O)(=O)c1cnccc1N1CCN(c2cccc(C)c2)CC1`, the “activity change, negative = growth inhibition” value was 8.13% (inactive).
With `CN(c1ccccc1)S(=O)(=O)c1ccc(C(=O)NCc2cccnc2)cc1` the “activity change, negative = growth inhibition” value was -40.5% (inactive).
With `Cc1cccc(C(=O)O)c1[N+](=O)[O-]` the “activity change, negative = growth inhibition” value was 2.96% (inactive).
For `CN1C[C@@H](CO)O[C@@H](n2cnc3c(N4CCN(CCO)CC4)ncnc32)C1`, the “activity change, negative = growth inhibition” value was -5.1% (inactive).
In the case of `CCNC(=S)N1CCN(CCN=CC2=C(O)CC(C)(C)CC2=O)CC1`, the “activity change, negative = growth inhibition” value was 0.937% (inactive).
In the case of `O=C(COC(=O)c1ccc(S(=O)(=O)N2CCCCCC2)cc1)Nc1ccccc1C(F)(F)F`, the “activity change, negative = growth inhibition” value was 1.22% (inactive).
In the case of `CN1CCN(c2ccccc2NC(=O)COc2ccc(C3CCCCC3)cc2)CC1`, the Potency was 16.4 µM (active).
In the case of `Cc1cc(-n2cnc(-c3cn(C)nc3C)n2)no1`, the “activity change, negative = growth inhibition” value was -0.924% (inactive).
With `CCN(CC)c1ccc(/C=C/c2c(C)cnc3ccc(C)cc23)cc1` the Potency was 20 µM (active).
In the case of `Cc1ccc(CNC(=O)C2(C(F)(F)F)C/C(=C\Cc3ccccc3)CCCO2)o1` (stereo not given), the Potency was 11.6 µM (active).
For `Cn1c(=O)n(Cc2c(F)cccc2Cl)c(=O)c2c1nc1n2CCN1c1ccc(F)cc1`, the “activity change, negative = growth inhibition” value was 1.01% (inactive).
With `FC(F)(F)Oc1ccc(-c2cn3cccnc3n2)cc1` the “activity change, negative = growth inhibition” value was -19% (inactive).
With `COc1ccc(N2CCN(c3nc(-c4ccccc4F)nc4ccccc34)CC2)cc1` the Potency was 16.4 µM (active).
In the case of `Cc1nn(-c2ccccc2)c(CC(C)(C)C(=O)O)c1C(=O)O`, the “activity change, negative = growth inhibition” value was -4.67% (inactive).
For `CS(=O)(=O)N(CC(=O)N1CCN(Cc2ccccc2)CC1)c1ccc2c(c1)OCCO2`, the “activity change, negative = growth inhibition” value was -6.95% (inactive).
With `O=c1[nH]c(-c2cccs2)nc2ccccc12` the “activity change, negative = growth inhibition” value was -14.4% (inactive).
